According to the supplement of paper PMC4100887:
± gives the standard deviation of the averaged measurements.

Columns and labels:
IMR-90 = assay: relative cell viability (ATPlite) vs untreated control (fraction); higher = less toxic; conditions: 1 µM; 72 h
K562 [1] = assay: as above; conditions: 1 µM; 72 h
K562 [2] = assay: relative cell viability (ATPlite) vs untreated control, with imatinib (fraction); higher = less toxic; conditions: 1 µM; 72 h; imatinib 0.125 µM

Compound | relative cell viability (IMR-90) | relative cell viability (K562 [1]) | relative cell viability (K562 [2])
O=C1NC(=O)c2c1c1c3ccccc3n3c1c1c2c2ccccc2n1[C@H]1CC[C@@H]3O1 | 1.04 ± 0.092 | 0.872 ± 0.058 | 0.797 ± 0.069
COC(=O)[C@]1(O)C[C@@H]2O[C@@]1(C)n1c3ccccc3c3c4c(c5c6ccccc6n2c5c31)C(=O)NC4 [K-252a, Nocardiopsis sp.] | 0.668 ± 0.06 | 0.305 ± 0.26 | 0.363 ± 0.26
CC(C)(C)c1cc(C=C(C#N)C#N)cc(Br)c1O | 0.962 ± 0.047 | 1 ± 0.12 | 0.847 ± 0.017
NC(=NN=Cc1ccc(-c2cccc([N+](=O)[O-])c2)o1)N[N+](=O)[O-] [ERK Inhibitor III] | 1.01 ± 0.12 | 0.937 ± 0.079 | 0.775 ± 0.053
O=[N+]([O-])/C=C/c1ccc2c(c1)OCO2 [Syk Inhibitor III] | 0.932 ± 0.087 | 0.819 ± 0.063 | 0.753 ± 0.033
O=S(=O)(c1c(O)c(Cl)cc(Cl)c1Cl)c1c(O)c(Cl)cc(Cl)c1Cl [p38 MAP Kinase Inhibitor IV] | 0.988 ± 0.073 | 0.813 ± 0.076 | 0.762 ± 0.026
COc1ccc2c(c1)/C(=C/c1cnc[nH]1)C(=O)N2 | 1.31 ± 0.26 | 0.907 ± 0.17 | 0.881 ± 0.08
